About 83,000 compounds went through this panel and 20% of them were active in at least one assay; those are over-represented in the sample as a whole.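 Plates (96-well) were seeded with cells, treated with compound at one concentration, and incubated for 48 hours before percent growth was determined.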 Activity calls are given as the source filed them. Rule for the calls: active = growth percent below 10; inactive = the rest.
What follows are molecules tested on T-47D breast (assay: NCI-60 one-dose screen, 48 h (100 = growth as untreated, 0 = no growth, -100 = all killed)). Conditions: 10 µM.

Row | Compound | growth
1 | CCN(CC)CCNc1ccc(CO)c2oc3cc(Cl)ccc3c(=O)c12 | 117% (inactive)
2 | COc1ccc(-c2nc3ccccn3c2-c2nnc(-c3cc(OC)c(OC)c(OC)c3)o2)cc1 | 48% (inactive)
3 | N#Cc1c(C#N)c(SSc2c(C#N)c(C#N)c(N)n2-c2ccccc2)n(-c2ccccc2)c1N | 96.5% (inactive)
4 | Cc1ccc(-c2nc(/C=C3/C(=O)N(C)c4ccc(F)cc43)c3ccccn23)cc1 | 109% (inactive)
5 | CCN(CC)CCSCCCNc1c2ccc(Cl)cc2nc2ccc(OC)cc12 | -32.8% (active)
6 | CN1CC[C@@H](c2c(O)cc(O)c3c(=O)cc(-c4ccccc4Cl)oc23)[C@@H](O)C1 | 4.59% (active)
7 | CCc1ccc2c(c1)N(CCO)C1=C(C(=O)OC1)C2c1ccccc1 (stereo not given) | 95.6% (inactive)
8 | Cc1cccc2c(NCCN(C)C)c3cccc(C(=O)NCCN(C)C)c3nc12 | 29.3% (inactive)
9 | CCCN(CCC)CCC(O)c1cc2c(c3ccccc13)CCCC2 (stereo not given) | 68.9% (inactive)
10 | COc1ccc2c(c1)/C(=C\c1c[nH]c3ccc(OC)cc13)C(=O)N2 | 49.7% (inactive)
11 | Nc1ccn(C2CC(O)C(CO)O2)c(=O)n1 (stereo not given) | 103% (inactive)
12 | COc1cccc(C2C3=C(COC3=O)N(CCO)c3cc(OC)ccc32)c1 (stereo not given) | 62.1% (inactive)
13 | CCCC1(CC(=O)O)OCCc2c1[nH]c1ccccc21 (stereo not given) | 194% (inactive)
14 | CN(C)C(=S)N/N=C\C=N/NC(=S)N(C)C | 15% (inactive)
15 | C=C(NC(=O)C(=C)NC(=O)c1csc(C2=NC3c4csc(n4)C4NC(=O)c5csc(n5)C(C(C)(O)C(C)O)NC(=O)C5CSC(=N5)/C(=C/C)NC(=O)C(C(C)O)NC(=O)c5csc(n5)C3(CC2)NC(=O)C(C)NC(=O)C(=C)NC(=O)C(=C)NC(=O)C(C(C)C)NC2C=Cc3c(C(C)O)cc(nc3C2O)C(=O)OC4C)n1)C(N)=O (stereo not given) | -6.42% (active)
16 | COc1ccc2nc3ccccc3c(NCCNCC(C)O)c2c1 (stereo not given) | -3.73% (active)
17 | CN(C)CCN1C(=O)c2cccc3cc(N)cc(c23)C1=O | 12.4% (inactive)
18 | COc1ccc(N2C(=O)C3c4[nH]c5ccc(OCc6ccccc6)cc5c4C4CCC(C(C)C)CC4C3C2=O)cc1 (stereo not given) | 104% (inactive)

Row | Compound | growth
19 | CC(C)C[C@H](NC(=O)[C@H](Cc1cccc2ccccc12)NS(=O)(=O)c1cccc2cccnc12)B(O)O | -44.6% (active)
20 | O=C(CC(C(=O)c1ccccc1)N1CCOCC1)c1ccccc1 (stereo not given) | 72.1% (inactive)
21 | NC(=O)SCC(=O)Nc1ccc(S(N)(=O)=O)cc1 | 98.2% (inactive)
22 | CCCCN(CCCC)CCCCCCCCC(O)c1cc2ccccc2c2ccccc12 (stereo not given) | 31.7% (inactive)
23 | O=C(CCCCCCC(=O)Nc1cccnc1)NO | -28.7% (active)
24 | Clc1cccc(-c2nc(-c3cccs3)no2)c1 | 66.7% (inactive)
25 | CCCCCCCCCCCCCCCCCCOCC(COCCOCC[N+]1(CCCCCC(=O)[O-])CCCC1)Oc1ncccn1 (stereo not given) | 42.3% (inactive)
26 | CC/C(=N\N=C(/CC)c1ccc(Br)cc1)c1ccc(Br)cc1 | 83% (inactive)
27 | O=C1OCC2=C1C(c1ccc(Cl)c(Cl)c1)c1cc3c(cc1N2CCO)OCCO3 (stereo not given) | 62.2% (inactive)
28 | COc1cc2nc(Nc3cccc(NC(C)=O)c3)nc(N)c2cc1OC | 90.1% (inactive)
29 | Cc1nc2ccc(CN(C)c3ccc(C(=O)N[C@@H](CCC(=O)O)C(=O)O)s3)cc2c(=O)[nH]1 | 55.4% (inactive)
30 | CCCCCCCCN(CCCCCCCC)CCCCCCCCCN1CCCc2cc(OC)ccc21 | 74.3% (inactive)
31 | Nc1ncnc2[nH]c(=O)[nH]c12 | 94.2% (inactive)
32 | COc1ccc2c(c1)sc1nc(-c3ccccc3)c(-c3cccnc3)n12 | 93.3% (inactive)
33 | C=C(Cl)[C@@](Cl)(CBr)CC[C@@H](Br)C(C)(C)Cl | -58.9% (active)
34 | C[N+](C)(C)c1ncnc2nc[nH]c12 | 91.7% (inactive)
35 | COC(=O)[C@@H]1[C@H](O)[C@H](C)[C@H](O)[C@@](C)(O)/C=C\C=C(C)C(=O)Nc2c(C)c(OC(C)=O)c3c(c2O)C(=O)C(C)=C2OCOC(=C23)C(C)=C[C@@](C)(O)[C@H](O)[C@@H](C)[C@H]1OC(C)=O | 102% (inactive)

Source: PubChem BioAssay (NCI)
